Reference: ChEMBL document CHEMBL3433997, “St. Jude Leishmania screening dataset” (2016)

Each compound was assayed against Hexose transporter 1 (Plasmodium falciparum) (UniProt O97467) (assay: ST_JUDE_LEISH: Cytotoxicity at 2uM final concentration against transgenic Leishmania Mexicana promastigotes LmPfHT that are glucose transport deficient and complemented with the Plasmodium falciparum hexose transporter. Activity is measured by DNA content using SYBR green in vitro).
Assay type: functional

Row | SMILES | inhibition
1 | CN1CCC(N2CCN(Cc3cccc(-c4cccc(-c5nc6ccccc6[nH]5)c4)c3)CC2)CC1 | 0.09%
2 | C=CCN1C(=O)c2[nH]nc(-c3cc(C)c(C)cc3O)c2C1c1cccc(Br)c1 (stereo not given) | 1.25%
3 | CN1CCC(C(=O)N(Cc2ccc(-c3ccc(CNCCc4ccccc4)cn3)cc2)Cc2cccc(F)c2)CC1 | 0.98%
4 | CC(C)(C)c1ccc(CNC(=O)c2cc(CNC3CCNC3)ccc2O)cc1 (stereo not given) | 0.79%
5 | CCNc1cc(C(=O)N[C@@H](Cc2ccccc2)[C@H](O)CNC2C3CC4CC(C3)CC2C4)cc(N2CCCCS2(=O)=O)c1 (stereo not given in full) | 0.88%
6 | CC(C)COc1ccc(Cl)cc1Cc1ccc(-c2nc3ccc(F)c(F)c3[nH]2)o1 | -1.63%
7 | O=C(/C=C/c1ccc(Cl)c(Cl)c1)NC1CCN(Cc2cccc(O)c2)CC1 | 4.2%
8 | O=[N+]([O-])c1cc(/C=N/Nc2nc3ccccc3[nH]2)ccc1O | 8.49%
9 | CC(C)OC(=O)c1cccnc1SCC(=O)Nc1ccc(C(F)(F)F)cc1Cl | 1.68%
10 | COc1ccc(CNCc2cccc(-c3ccc(-c4nc5cccc(C)c5[nH]4)s3)c2)cc1 | 2.97%
11 | COc1ccc(CCON2C(=N)N=C(N)NC2(C)C)cc1OC | 2.62%
12 | Cc1cc(C(=O)NCc2ccc(-c3c(C)noc3C)cc2)n(-c2ccccc2)n1 | 4.63%
13 | Cc1[nH]c2ccc(C#N)cc2c(=O)c1Br | 1.62%
14 | O=C(Nc1ccccc1Oc1ccccc1)NC1CCN(c2ccnc3cc(Cl)ccc23)C1 (stereo not given) | 4.63%
15 | COC1CCC(C(=O)Nc2ccc(-c3cccc(-c4nc5cc(C(F)(F)F)ccc5[nH]4)c3)cc2)CC1 (stereo not given) | -0.27%
16 | CCOc1cc(C)ccc1C1CCN(CCCCNC(=O)c2ccc(NC(=O)c3cc(Cl)cc(Cl)c3)cc2)CC1 | 0.36%
17 | CCOc1ccc2[nH]c(C)cc(=NN=Cc3ccccc3F)c2c1 | 4.47%
18 | Cc1cc(=O)c(-c2ccc(Oc3cccc(Cl)c3)cc2)c(C)[nH]1 | 5.62%
19 | N#Cc1ccc2c(c1)CCN(CCC1CCC(NC(=O)/C=C/c3ccc4[nH]ccc4c3)CC1)CC2 (stereo not given) | 0.57%
20 | CN1CCC(N(Cc2ccc(-c3cnc(NCc4ccccc4)nc3)cc2)S(=O)(=O)c2ccccc2)CC1 | 12.1%

Row | SMILES | inhibition
21 | Fc1ccc2[nH]c3c(NCCN4CCCCC4)ncnc3c2c1 | -0.73%
22 | CCN(CCCN1CCCC1)c1cc(C)nc(Nc2ccc(Cl)cc2)n1 | 1.37%
23 | O=C(/C=C/c1ccc(Cl)c(Cl)c1)NCCCCCN1CCC(NC(=O)Nc2ccc(Cl)cc2F)CC1 | 1.84%
24 | FC(F)(F)c1ccc2[nH]c(-c3cccc(-c4cccc(CNCCc5ccncc5)c4)c3)nc2c1 | 4.69%
25 | COc1ccc(CN2CCCC(C(=O)c3ccc(C(F)(F)F)cc3)C2)c(O)c1 (stereo not given) | 4.48%
26 | Cc1cnc2ccc(NS(=O)(=O)c3sc4ccc(Cl)cc4c3C)cc2c1N1CCNCC1 | 4.04%
27 | COC(=O)c1cccc(CNCc2ccc(-c3ccc(-c4nc5ccccc5[nH]4)s3)cc2)c1 | 9.04%
28 | COc1cccc(C(=O)Nc2sc3c(c2C(N)=O)CCCC3)c1OC | 8.04%
29 | Cc1ccc(Cn2cnc3cc(C(=O)Nc4ccc(-c5ccc(CN(C)C)cc5)cc4)ccc3c2=O)o1 | 2.88%
30 | COCCn1c(C)nc2ccccc2c1=O | 1.69%
31 | CN(C)CCOc1cc(NC(=O)c2ccc(-c3ccc(Cl)cc3Cl)cc2)ccc1-c1ccccc1 | 0.95%
32 | COc1ccc2ncc(Cl)c(CCN3CC[C@@H](CNCc4cc5c(cn4)OCS5)C3)c2n1 | 7.89%
33 | COc1c(C=NNc2nc(=Nc3ccccc3)[nH]c(=Nc3ccccc3)[nH]2)ccc(Br)c1O | 11.7%
34 | COc1ccc2c(c1)CCCC2NCCCCNC(=O)c1ccc(NC(=O)c2ccc(Cl)cc2)cc1 (stereo not given) | 0.37%
35 | Cc1nc(C)n(CC(=O)Nc2cccc(-c3cccc(-c4nc5cc(C(F)(F)F)ccc5[nH]4)c3)c2)n1 | 9.76%
36 | CC(C)(CN)c1nc(-c2ccc(Br)c(O)c2)c(-c2ccncc2)[nH]1 | 1.51%
37 | Cc1ccc(C2=NNC3(S2)C(=O)N(C)c2ccccc23)cc1 (stereo not given) | 8.24%
38 | Cc1cc(=NN=Cc2cccc(F)c2)c2ccc(F)cc2[nH]1 | 7.85%
39 | COc1cc(NC(=O)Nc2cccc3ccccc23)c(OC)cc1Cl | 5.78%
40 | COc1ccc(-c2ccc(CNCc3ccc(F)cc3)cc2)cc1S(=O)(=O)NCCN1CCCC1 | 1.06%
